The list is not random: actives were taken first. Their share in the collection is about 7.8%.
VACV mCherry inh: vaccinia inhibition (mCherry reporter); Vaccinia virus mCherry reporter infection, fluorescence; Potency, µM (top dose mostly 36.5 µM), without a hit: top-dose activity change, negative = inhibition, most hits filed as inhibitors; 310,000 compounds, 0.63% hits; calls by dose curve; tested in A549 cells; also: potency is read from the fitted curve at half-maximal effect; nearly all actives have a fitted effect of over 35% in size
Marburg entry inh: Marburg virus entry inhibition. Marburg virus pseudotyped entry inhibition, cell reporter. Potency, µM (highest dose often 37.8 µM), for inactives: at the highest dose activity change, negative = inhibition, most hits filed as inhibitors. 300,000 compounds, 1.8% hits. AID 540276; calls by dose curve; tested in HEK293 cells; also: potency is read from the fitted curve at half-maximal effect
Vaccinia Venus: inhibitors of vaccinia virus (Venus reporter); Potency, µM (highest dose often 36.5 µM), inactives show at the highest dose activity change, negative = inhibition, actives largely listed as inhibitors; Vaccinia virus Venus reporter expression, fluorescence; 330,000 compounds, 0.46% hits; calls by dose curve; tested in A549 cells; also: potency is read from the fitted curve at half-maximal effect; nearly all actives have a fitted effect of over 30% in size
Lassa entry inh: Lassa virus entry inhibition | Lassa virus pseudotype entry inhibition, cell reporter | Potency, µM (top dose mostly 37.9 µM), for inactives: at the highest dose activity change, negative = inhibition, usual class: inhibitors | 300,000 compounds, 1.2% hits; calls by dose curve; tested in HEK293 cells; also: potency is read from the fitted curve at half-maximal effect; nearly all actives have a fitted effect of over 50% in size
HCV inhibitor: blocks hepatitis C virus; Huh7.5.1 HCVcc-Cre infection, luciferase reporter, 44 h; Potency, µM (top dose mostly 41.8 µM), inactives show at the top dose activity change, negative = inhibition, most hits filed as inhibitors; 340,000 compounds, 3.4% hits; active = well fitted inhibition curve with a large enough effect; inconclusive = small, poorly fitted or top-dose-only effect, or another doubt; inactive = no such curve, though single readings can be large or run the other way; also: potency is read from the fitted curve at half-maximal effect
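Infectious HCV cell culture screen: compound-treated cells (1,000/well, pre-plated 4 h) are infected with HCVcc-Cre at roughly 0.5 moi and grown 44 h. Infection is quantified by luciferase signal after 15 min substrate incubation at room temperature.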
HCMV inh: blocks human cytomegalovirus replication | HFF cells, HCMV-luciferase reporter, 72 h; hits give low values | activity change, negative = inhibition, % at 57.5 µM | 410,000 compounds, 4.5% hits; in the data active = activity change below about -60%; inconclusive = no clear call, values can overlap the other calls; inactive = above about -39%
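Two compound doses tested in HFFs infected with HCMV-luciferase, MOI 1 PFU/cell, 72 h at 37C. Lysate luminescence read with OneGlo; data normalized against buffer-only and 10uM Salinomycin inhibitor controls.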
An asterisk follows results filed as active; i = inactive; ? = inconclusive; . = not tested or not shown; [ ] = another dose, or the depositor's remark. % is scaled to controls: 0 for no effect and ±100 for the full control effect.

SMILES | VACV mCherry inh | Marburg entry inh | Vaccinia Venus | Lassa entry inh | HCV inhibitor | HCMV inh
O=C1NC(=O)/C(=C\c2ccc(OCc3cccc(C(=O)O)c3)c(Cl)c2)N1 | -4.8% | ? | -0.8% | 6.31µM* | -2.2% | 82.9
COc1ccc2c(c1)-c1nc(-n3ncc(C(=O)N(C)CC4CCCN(C)C4)c3C)ncc1CC2 (stereo not drawn) | -14.9% | . | -2.4% | . | . | .
CN(C)S(=O)(=O)c1ccc(/C(O)=C2/C(=O)C(=O)N(Cc3cccnc3)C2c2ccco2)cc1 (stereo not drawn) | . | 15.2% | -10.6% | 26.6% | 5.0% | -67.4*
CC(C)(C)C1CCc2c(sc(NC(=O)CSc3ncn[nH]3)c2C#N)C1 (stereo not drawn) | . | -25.7% | . | ? | ? | -20.2
CCOC(=O)C(NC(=O)c1cccc(Cl)c1)(OCc1ccccc1)C(F)(F)F (stereo not drawn) | -7.6% | ? | -13.6% | ? | -11.7% | -62.4*
CC(C)c1nn2c(=O)cc(COC(=O)c3ccc(NC(=O)c4cccs4)cc3)nc2s1 | -6.5% | . | -19.5% | 15.0%[46.1 µM] | . | -20.7
COc1ccccc1NCCC(=O)OCC(=O)NC1CCCCC1 | -18.0% | ? | -3.6% | 17.4% | 6.7% | -34.7
Cc1ccc(Sc2ccc(/C=N/O)cc2[N+](=O)[O-])cc1 | ? | ? | ? | ? | 11.2µM* | 17.6
Cc1ccc(NS(=O)(=O)c2ccc(-c3cc(C)no3)cc2)c(Br)c1 | -23.3% | . | -20.6% | ? | . | -22.0
CN1C/C(=C/c2ccncc2)C(=O)/C(=C/c2ccncc2)C1 | -2.3% | -0.4%[46.1 µM] | 6.6% | ? | 16.3% | -7.2
CCC(=O)c1ccc(OCC(=O)NCCC2=CCCCC2)c(OC)c1 | . | . | . | . | -19.3% | -26.5
COc1cc(OC)c(OC)cc1C#N | -13.4% | . | -19.3% | . | 31.7% | 17.5
CC(C)N(c1ccccc1)c1ccc(NC(=S)NCCN(C)C)cc1 | -7.5% | 11.2µM* | -5.0% | ? | ? | -26.0
O=C(Nc1cccc2ncccc12)c1ccc(Br)c([N+](=O)[O-])c1 | -0.8% | ? | 5.0% | ? | 12.6µM* | -63.4*
O=C(CCl)Nc1ccccc1Sc1ccc(Cl)cc1 | . | 23.1µM* | . | ? | ? | -103.1*
CCOc1ccc(-n2c(SCC(=O)Nc3ccc4c(c3)OCCO4)nc3c([nH]c4ccccc43)c2=O)cc1 | i | . | -10.8% | 12.9%[46.1 µM] | . | 26.9
NSc1nc(N)c2nc(-c3ccccc3)c(-c3ccccc3)nc2n1 | -21.2% | -16.1%[46.1 µM] | -20.0% | -4.7% | -10.0% | 32.2
Oc1ccc(-c2cnc(-c3ccc(O)cc3)nc2)cc1 | -10.3% | 1.12µM* | -10.2% | 3.16µM* | -16.0% | 47.5
COc1ccc(C(=O)NC(C(=O)NCC2(N3CCCCC3)CCCCC2)C(C)C)cc1 (stereo not drawn) | . | . | . | . | 19.5% | -76.4*
Cc1ccc(NC(=O)c2ccoc2)cc1-c1ccc(C(=O)NCC2CC2)cc1 | . | . | . | 3.15µM* | . | .
COc1ccc(C(=O)/C=C/Nc2cc(C)ccn2)cc1 | i | 1.26µM* | -13.3% | ? | -1.7% | 9.8
COc1ccccc1-c1nnc(NC(=O)CCS(=O)(=O)c2ccccc2)o1 | 8.91µM* | 19.9% | ? | 7.0% | -4.3% | -5.4
O=C(NCc1cccc(Cl)c1)c1cc(COc2ccc3ncccc3c2)on1 | ? | ? | -22.2% | ? | 6.31µM* | ?
COc1ccc(NC(=O)CSc2ccc(NC(C)=O)cc2)cc1S(=O)(=O)N1CCOCC1 | i | 19.3%[46.1 µM] | -1.5% | ? | -0.1% | -8.0
COc1ccc(C2C(C(=O)Nc3ccccn3)=C(C)Nc3ncnn32)c(OC)c1 (stereo not drawn) | -1.6% | 2.6% | -1.8% | . | 7.5% | -64.1*
SMILES | VACV mCherry inh | Marburg entry inh | Vaccinia Venus | Lassa entry inh | HCV inhibitor | HCMV inh
O=C(CN1C(=O)S/C(=C\c2ccccc2F)C1=O)NC1C=CS(=O)(=O)C1 (stereo not drawn) | . | . | . | . | 1.3% | -62.7*
Cc1ccc(/C(O)=C2\C(=O)C(=O)N(Cc3ccco3)[C@@H]2c2cccs2)cc1 | . | 1.7% | . | . | . | .
COc1ccc(NC(=O)N2CCOc3ccc(Cl)cc32)cc1 | -3.9% | . | -10.7% | ? | . | -7.9
CN(C)CCNC(=O)c1csc(Nc2cccc3ccccc23)n1 | ? | 10µM* | -7.6% | ? | -18.3% | ?
CCCCNC(=O)N[C@H]1CC[C@@]23CCCN2C(=O)CCC[C@H]3C1Cc1ccccc1 (stereo partly drawn) | . | . | . | . | . | -6.1
O=C(/C=C/NCC(=O)c1ccccc1)c1ccc(Br)cc1 | -14.8% | 1.9% | -7.2% | 11.8% | 7.5% | 31.5
CC1CCCN(S(=O)(=O)c2ccccc2[N+](=O)[O-])C1 (stereo not drawn) | -19.7% | 0.8% | -13.8% | -19.3% | -9.0% | -29.5
Cc1ccc(-n2nc3c(SCCN4CCOCC4)nnc(C)c3c2C)cc1 | ? | ? | ? | 10.8% | ? | ?
CC(C)(C)C(=O)Nc1nc(-c2ccccc2)ns1 | . | ? | . | ? | ? | -21.5
Cc1ccc(S(=O)(=O)N(Cc2ccccc2)c2ccccc2C(=O)NCc2ccco2)cc1 | -12.3% | ? | -19.5% | ? | ? | -18.5
Clc1cccc(C[n+]2cc(-c3ccccc3)n3c2CCC3)c1 | -0.1% | ? | -28.8% | 2.8% | 8.3% | -70.0*
COc1ccc(C(=O)C=CNNC(=O)c2ccc(Cl)cc2)cc1 | ? | ? | -11.1% | 5.62µM* | 11.2µM* | 14.4
COc1ccc(-c2cnc3c(NC=O)cc(-c4ccc(N(C)C)cc4)cn23)cc1OC | . | . | . | . | . | 19.3
Cc1cccc(N(C)S(=O)(=O)c2ccc(-c3cnc(C4CC4)o3)cc2)c1 | . | . | . | . | ? | -97.6*
COc1ccccc1CNC(=O)c1sc2nc3n(c(=O)c2c1C)CCC3 | -6.5% | . | 0.8% | 9.3%[46.1 µM] | . | 3.8
COC(=O)c1cc(NC(=O)c2cc(-c3ccccc3Cl)oc2C(F)(F)F)ccc1N1CCOCC1 | . | . | . | . | 15.8µM* | -6.5
O=C1C(c2ccncc2)=C(O)c2ccccc21 | . | 7.08µM* | -20.5% | 7.94µM* | -0.4% | 67.2
O=C(Nc1ccc(F)c(F)c1)c1cnn2c1NC(=C1CC1)C=C2C(F)(F)F | -19.4% | . | -17.7% | . | . | .
COc1cccc2sc(Nc3nnc(-c4ccc(F)cc4)o3)nc12 | ? | . | ? | . | ? | 30.2

Screening results: PubChem BioAssay, National Center for Advancing Translational Sciences (NCATS)
